# High-throughput results: PubChem BioAssay, several laboratories
# Sampled rows, rich in hits. Any-hit rate of the full collection: about 2.9%.
# DNA FID counter – fluorescent intercalator displacement, NS3 helicase counter-screen. DNA fluorescent intercalator displacement, fluorescence. inhibition, % at 7.9 µM. 0.17% of 290,000 active. AID 1845; in the data active = inhibition above about 37%;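 note: 0% = vehicle and 100% = reference compound; higher means more ethidium bromide displaced from hairpin DNA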
# MEKK2wt PB1 HTS – raises or lowers MEK5 binding to wildtype human MEKK2 PB1 domain; bead flow cytometry, Alexa488-MEK5 binding to MEKK2 WT; actives lie on both sides; binding response (% of control), % at 10 µM; 1.1% of 290,000 active; in the data active = binding response below about 67% or above about 130%
# MEKK3 PB1 HTS – raises or lowers MEK5 binding to the human MEKK3 PB1 domain; bead-based flow cytometry, Alexa488-MEK5 binding to MEKK3; actives lie on both sides; 0 = blocked by unlabeled MEK5, 100 = vehicle; binding response (% of control), % at 10 µM; 1.4% of 290,000 active; Q99759; AID 1529;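 active = binding response more than 3 SD above or below the average of its plate-row segment, actives on both sides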;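 note: Alexa488 bead fluorescence after subtracting the streptavidin-only scavenger bead signal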
# dFosB act – enhances mouse delta FosB homodimer DNA binding; AID 493131; activation, % at 25 µM; 0.99% of 340,000 active; purified delta FosB, TAMRA-CDK5 oligo fluorescence polarization; percent of positive-control signal above neutral wells; P13346;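 active = mean activation above about 17%, with every replicate also reaching it, limit read from the data, passing the limit was not always enough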
# Target sequence (P13346 whole entry, looked up): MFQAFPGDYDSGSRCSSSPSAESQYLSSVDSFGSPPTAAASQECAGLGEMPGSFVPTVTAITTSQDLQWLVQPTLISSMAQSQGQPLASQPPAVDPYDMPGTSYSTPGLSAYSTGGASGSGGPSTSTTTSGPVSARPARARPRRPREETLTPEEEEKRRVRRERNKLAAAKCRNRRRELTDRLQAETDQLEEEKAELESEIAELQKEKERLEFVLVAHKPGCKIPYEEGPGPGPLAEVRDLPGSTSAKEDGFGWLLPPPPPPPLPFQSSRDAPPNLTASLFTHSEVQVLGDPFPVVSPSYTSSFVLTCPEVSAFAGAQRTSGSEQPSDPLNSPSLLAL
# MEKK2mut PB1 HTS – signal of MEK5 binding to mutant human MEKK2 PB1 domain | AID 1530 | bead flow cytometry, Alexa488-MEK5 binding to MEKK2 mutant | percent response, % at 10 µM | 0.35% of 290,000 active; in the data active = percent response above about 24%, passing the limit was not always enough
# MEKK2wt confirm – raises or lowers MEK5 binding to wildtype human MEKK2, retest; shares compounds with MEKK3 PB1 HTS; bead flow cytometry, Alexa488-MEK5 binding to MEKK2 WT; actives lie on both sides; binding response (% of control), % at 10 µM; 2.4% of 5,900 active; AID 1892; in the data active = binding response below about 16% or above about 210%; inactive = in between
# MEKK2mut confirm – signal of MEK5 binding to mutant human MEKK2, retest. shares compounds with MEKK3 PB1 HTS. bead flow cytometry, Alexa488-MEK5 binding to MEKK2 mutant. percent response, % at 10 µM. 2% of 5,900 active; in the data active = percent response mostly above about 71%, no sharp cut-off; inactive = mostly below about 38%;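 note: higher means compound restores mutant binding toward wildtype level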
# MEKK3 confirm – confirmation of inhibitors of MEK5 binding to human MEKK3. shares compounds with MEKK3 PB1 HTS. bead flow cytometry, Alexa488-MEK5 binding to MEKK3; hits give low values. binding response (% of control), % at 10 µM. 1.8% of 5,900 active. AID 1894;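 active = binding response below 72% of control, or above a set upper limit, though filed actives all read lower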;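 note: 100% = DMSO only wells and 0% = binding blocked by excess unlabeled MEK5; lower values mean stronger disruption of MEK5 binding to MEKK3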
# * = called active by the depositor; nt = no result given; [ ] = remark or other dose.
SMILES,DNA FID counter,MEKK2wt PB1 HTS,MEKK3 PB1 HTS,dFosB act,MEKK2mut PB1 HTS,MEKK2wt confirm,MEKK2mut confirm,MEKK3 confirm
CSc1nc(N)nc2c1ncn2CC(=O)NCCCN1CCCC1=O,nt,nt,nt,4,nt,nt,nt,nt
CCOc1ccccc1C(=O)NCC(=O)NC(C)c1ccc(-n2ccnc2)cc1 (stereo unspecified),nt,nt,nt,-10,nt,nt,nt,nt
S=C1N(c2ccccc2)C(c2cccc3ccccc23)N2CCCN12 (stereo unspecified),-5,100,102,-1,2,nt,nt,nt
Cc1nn2c(N3CCCC3)c3c(nc2c1-c1ccccc1)CCC3,-4,30*[inhibitor],37*[inhibitor],nt,-13,96,2,103
CCc1nn(CC(=O)NCCCN(CC)Cc2ccccc2)c(=O)c2cc3sccc3n12,8,104,105,-3,6,nt,nt,nt
COc1ccc(NC(=O)c2cccc(OC(F)F)c2)cc1Cl,3,104,101,-8,8,nt,nt,nt
O=C(COc1ccccc1F)Nc1ccccc1C(=O)NC1CC1,nt,nt,nt,2,nt,nt,nt,nt
Cc1ccc(NC(=O)CC2SC(=Nc3ccc(O)cc3)NC2=O)cc1 (stereo unspecified),-7,115,133*,-4,0,123,10,106
CCN(C(=O)COC(=O)CSc1ccc(C)cc1C)c1c(N)n(Cc2ccccc2)c(=O)[nH]c1=O,nt,nt,nt,8,nt,nt,nt,nt
C=CCNC(=O)c1c(Cl)nc(C)c([N+](=O)[O-])c1C,3,112,155*,-2,2,97,-1,100
CN(C)c1ccc([N+](=O)[O-])cc1C(=O)O,-2,108,129*,1,0,100,-3,99
COc1cc(C(=S)N2CCCCC2)ccc1OCC(=O)N1CCCC1,-18,118,124*,-5,5,99,-2,104
CCCCN(C)C(=O)C1CCN(Cc2cccnc2)CC1,5,118,112,-2,27*,96,-5,102
CC1(OC(=O)CCc2ccccc2)C(=O)C=C2C=C(c3ccc(C#N)cc3)N(C3CC3)C=C2C1=O (stereo unspecified),nt,140*,125,-1,4,97,-1,101
Cc1cc(C)c(NC(=O)C2CCCN2CCOC(=O)c2ccccc2)c(C)c1 (stereo unspecified),-28,106,142*,-6,0,109,5,106
C=CC#CC1(O)CC(C)[N+](C)(C)CC1C (stereo unspecified),-12,111,117,4,0,nt,nt,nt
Cn1c(=O)[nH]c(=O)c2[nH]c(CN3CCN(Cc4ccccc4)CC3)nc21,nt,103,102,0,7,nt,nt,nt
CCN1/C(=C/c2ccc3cccc(C)c3[n+]2CC)Sc2ccccc21,-8,40*[inhibitor],73,66*,-27,62,-21,95
Cc1occc1-c1nnc(SCC(=O)c2ccc(F)cc2)o1,-10,56,48*[inhibitor],-6,-16,103,1,105
Cc1ccc2[nH]c(C(=O)NCCN3CCCC3)cc2c1,7,137*,109,3,9,110,-6,98
CN1CCN(C2=Cc3ccc(Cl)cc3Sc3ccc(F)cc32)CC1,14,150*,114,-2,27*,169,42,109
Cc1ccc(C(=O)N2CCC(C(=O)c3ccc(F)cc3)CC2)cc1,nt,nt,nt,-4,nt,nt,nt,nt
COc1ccc2nc(N(CCN(C)C)C(=O)c3ccc4c(c3)OCCO4)sc2c1,12,117,105,0,9,nt,nt,nt
COc1ccc(C2CC(c3cccs3)=NN2c2ccc(C=O)cc2)cc1 (stereo unspecified),-2,63*[inhibitor],88,nt,-4,82,-16,99
Cc1cc(C)n2nc(Nc3ccccc3)cc2n1,-1,80,81*[inhibitor],-2,-7,94,-2,100
SMILES,DNA FID counter,MEKK2wt PB1 HTS,MEKK3 PB1 HTS,dFosB act,MEKK2mut PB1 HTS,MEKK2wt confirm,MEKK2mut confirm,MEKK3 confirm
COc1cccc(NC(=O)CN2C(=O)C(=O)N(C3CCCC3)C2=O)c1,nt,nt,nt,2,nt,nt,nt,nt
CC1CN(Cc2cc(=O)[nH]c(C3CC3)n2)CC(C)O1 (stereo unspecified),-5,3.0*[inhibitor],2.0*[inhibitor],3,-16,106,5,103
COC(=O)CCC(=O)OC1(C)C(=O)C=C2C=C(C3CC3)N(CCCCO)C=C2C1=O (stereo unspecified),nt,141*,118,3,2,87,-11,84
O=C(Cn1c(COc2ccc(Cl)cc2)nc2ccccc21)NCC(F)(F)F,-9,118,108,8,29,nt,nt,nt
CCc1ccc(-c2nc(CN3CCC(C(=O)NCCN(CC)c4ccccc4)CC3)c(C)o2)cc1,16,184*,104,-6,15,148,20,106
C#CCOC(=O)Nc1cc(C)n(-c2ccccc2)n1,-4,108,104,-5,6,nt,nt,nt
N/C(=N\N=C\c1ccco1)SC1CC(=O)N(c2ccc(C(=O)O)cc2)C1=O (stereo unspecified),-3,123,135*,5,5,110,0,100
Cc1cccc(NC(=O)c2ccc([N+](=O)[O-])cc2Cl)n1,6,108,137*,2,2,110,5,95
O=C(CCn1nc(-c2ccc(Cl)cc2)c2ccccc2c1=O)NN1CCOCC1,-29,95,99,nt,5,nt,nt,nt
CCN(CC)S(=O)(=O)c1ccc(OC)c(NC(=O)C(C)Oc2ccc3c(C)cc(=O)oc3c2)c1 (stereo unspecified),-31,107,145*,-11,0,103,3,105
CCOc1ccc(CN(C)C(C)C(=O)Nc2ccc([N+](=O)[O-])cc2Cl)cc1OC (stereo unspecified),-2,98,139*,-5,-2,103,3,100
CS(=O)(=O)c1ccc(CNC(=O)C2(C(F)(F)F)C/C(=C\Cc3ccccc3)CCCO2)cc1 (stereo unspecified),nt,85,81*[inhibitor],-8,-7,102,5,104
CCN(CC)CCN(C(=O)c1ccc(C(=O)c2ccccc2)cc1)c1nc2cc3c(cc2s1)OCO3,8,157*,110,48*,31*,151,22,110
Cc1ccc(-c2n[nH]c(=S)n2/N=C/c2ccc(C)o2)cc1,-9,111,151*,-7,1,105,1,105
CC1CCCC(n2c(=S)[nH]c3ccccc3c2=O)C1C (stereo unspecified),-1,106,109,-12,8,nt,nt,nt
CCN1C/C(=C/c2ccc(N3CCOCC3)cc2)C(=O)/C(=C/c2ccc(N3CCOCC3)cc2)C1,-7,26*[inhibitor],93,3,-23,80,-11,92
